{"source": "PubChem BioAssay (NCATS)", "note": "Inconclusive results are not listed. Values without a mark were called inactive. The source made the active and inactive calls. Calls follow the shape of the dose curve; as a rule, active = well fitted cell-killing curve with a large enough effect; inconclusive = small, poorly fitted or top-dose-only effect; inactive = flat fitted curve, though single readings scatter. Potency is read from the fitted curve at half-maximal effect."}
{"experiment": "Identifying Small Molecule Inhibitors of Pancreatic Cancer Stem Cells (SN12C, Adherent) (AID 1259358);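 also: cell survival measured after 48 h of compound exposure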", "conditions": "viability/growth inhibition; series mostly up to 46.1 µM; viability (percent of control): at the top concentration", "in_short": "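Cytotoxicity read by CellTiter-Glo luminescence after 48 h compound exposure at 37C; percent activity scaled between DMSO-treated cells and cell-free wells. Spheroid formats used cells pre-formed 14 days in stem cell media on hydrogel.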", "units": {"viability (percent of control)": "%"}}
{"smiles": "CC(=O)NCCC(=O)N[C@@H](CCC(N)=O)C(=O)N[C@@H](CO)C(=O)N[C@@H](CCC(N)=O)C(=O)N[C@@H](CCC(N)=O)C(=O)N[C@H](C(=O)N[C@@H](Cc1ccccc1)C(=O)N[C@]1(C)CCCCCCC=CCCC[C@@](C)(C(=O)N[C@@H](CCC(N)=O)C(=O)N[C@@H](CC(N)=O)C(N)=O)NC(=O)[C@H](CC(C)C)NC(=O)[C@H](CC(C)C)NC(=O)[C@@H](CCCNC(=N)N)NC(=O)[C@H](Cc2c[nH]c3ccccc23)NC(=O)[C@H](CC(C)C)NC(=O)[C@H](CC(N)=O)NC1=O)[C@H](C)O", "viability (percent of control)": 123}
{"smiles": "CCCCc1ccc(NS(=O)(=O)c2ccc(C)c(C(=O)N3CCN(c4cccc(C)c4C)CC3)c2)cc1", "viability (percent of control)": 112}
{"smiles": "CCNC(=O)c1noc(-c2cc(C(C)C)c(O)cc2O)c1-c1ccc(CN2CCOCC2)cc1", "Potency": "0.0105 µM (active)"}
